The supplement of paper PMC5662767
Structures can show the parent of a compound that is named as a salt.

Test system: Drosophila S2 cl14 SmoIP sensor cells
Assay: normalized SmoIP GFP fluorescence (untreated unstimulated = 0%, untreated Hh-stimulated = 100%); higher = more Smo activation sensor fluorescence
Conditions: compound concentration: 2 uM, 24 h
[1] = stimulation: mock conditioned medium (-Hh)
[2] = stimulation: Hh conditioned medium (+Hh)
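Also: flow cytometry read-out as median GFP intensity of gated cells, compounds added 30 min before Hh-conditioned or mock medium, mock-treated cells serving as unstimulated baseline.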

| Structure (SMILES) | normalized SmoIP GFP fluorescence [1] [%] | normalized SmoIP GFP fluorescence [2] [%] |
| --- | --- | --- |
| COc1ccc(C(CN(C)C)C2(O)CCCCC2)cc1 (configuration not stated) [Venlafaxine-hydrochloride] | -2.42 |  |
| CCc1c(C(=O)C(N)=O)c2c(OCC(=O)O)cccc2n1Cc1ccccc1 | 4.26 |  |
| C#C[C@]1(O)C=C[C@H]2[C@@H]3CCC4=CC(=O)CC[C@@H]4[C@H]3CC[C@@]21CC [Gestodene] | 5.45 |  |
| Cn1cc(C2=C(c3cn(C4CCN(Cc5ccccn5)CC4)c4ccccc34)C(=O)NC2=O)c2ccccc21 [Enzastaurin] | 38.2 | 135 |
| Cc1cc(SCc2sc(-c3ccc(C(F)(F)F)c(F)c3)nc2C)ccc1OCC(=O)O | -1.74 | 106 |
| COC[C@H]1OC(=O)c2coc3c2[C@@]1(C)C1=C(C3=O)[C@@H]2CCC(=O)[C@@]2(C)C[C@H]1OC(C)=O [wortmannin] | 9.08 | 73.6 |
| C[C@](O)(COc1ccc(C#N)cc1)C(=O)Nc1ccc(C#N)c(C(F)(F)F)c1 [Ostarine] | 2.97 | 119 |
| C[C@]12CC[C@H](O)CC1=CC[C@@H]1[C@@H]2CC[C@]2(C)C(=O)CC[C@@H]12 [Dehydroepiandrosterone(DHEA)] | -12.4 | 134 |
| O=C(O)CNC(=O)c1c(O)c2ccccc2n(Cc2ccccc2)c1=O | -2.82 | 109 |
| COc1ccc(C(=O)N2CCCC2=O)cc1 [Aniracetam] | -0.588 | 104 |
| C=C1C[C@@H]2[C@H](CC[C@]3(C)C(=O)CC[C@@H]23)[C@@]2(C)C=CC(=O)C=C12 [Exemestane] | -5.01 | 115 |
| CN1c2ccccc2C(NCCCCCCC(=O)O)c2ccc(Cl)cc2S1(=O)=O (configuration not stated) [Tianeptine-sodium-salt] | 0.274 | 110 |
| CCOc1ccccc1-n1c(C(C)N2CCN(C(=O)COc3ccc(Cl)cc3)CC2)nc2ccccc2c1=O (configuration not stated) [erastin] | 3.66 | 134 |
| Cc1sc2c(c1C)C(c1ccc(Cl)cc1)=N[C@@H](CC(=O)Nc1ccc(O)cc1)c1nnc(C)n1-2 | -1.34 | 102 |
| CC(C)(C)c1cc(C=C(C#N)C#N)cc(Br)c1O [ag-1024-tyrphostin] | 14.2 |  |
| [O-][n+]1ccccc1[S-].[O-][n+]1ccccc1[S-].[Zn+2] [zinc-pyrithione] | 2.35 | 131 |
| CCN(C)C(=O)Oc1cccc([C@H](C)N(C)C)c1 [rivastigmine-tartrate-exelon] | -3.05 | 95.8 |
| C[C@H]1CCC/C=C/[C@@H]2C[C@H](O)C[C@H]2[C@H](O)/C=C/C(=O)O1 [brefeldin-a] | -4.58 | 101 |
| CCN(CC)C(=O)c1ccc(C2=CC3(CCNCC3)Oc3cccc(O)c32)cc1 | 2.11 | 99.7 |
| CN1CCCCC1Cn1cc(C(=O)c2cc([N+](=O)[O-])ccc2I)c2ccccc21 (configuration not stated) | 32.3 |  |
| C[N+](C)(C)CCCCCCCCCC[N+](C)(C)C [decamethonium-bromide] | -5.04 | 104 |
| O=C(NCC1CCOCC1)c1cnc(Nc2ccc(Cl)cc2Cl)nc1C(F)(F)F | -1.63 | 102 |
| CC[C@@]1(O)C(=O)OCc2c1cc1n(c2=O)Cc2cc3ccccc3nc2-1 [Camptothecine] | 2.64 | 33.6 |
| O=C(O[C@H]1C[N+]2(CCCOc3ccccc3)CCC1CC2)C(O)(c1cccs1)c1cccs1 [aclidinium-bromide] | -4.58 | 97.3 |
| O=c1[nH]c2ccc(Cl)cc2c(N[C@@H]2CN3CCC2CC3)c1-c1nc2ccccc2[nH]1 [chir-124] | 23.9 | 253 |
| CN1CCN(c2nc3ccccc3nc2Cl)CC1 | -1.34 | 105 |
